The text below walks through data of PubChem BioAssay (Tox21).

The nature of assay [1]: qHTS assay to identify small molecule agonists of the vitamin D receptor (VDR) signaling pathway - cell viability counter screen (AID 743224; active means well fitted curve in the direction sought with a large enough effect in the repeat runs; an effect the other way counts as inactive or inconclusive; further: nearly all actives have a fitted effect of over 50% in size; further: potency means the concentration at half of the fitted maximal effect). In outline: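 CellTiter-Glo viability readout on VDR-bla cells, measured after 16 h of compound treatment at 37C in the same wells.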
The nature of assay [2]: qHTS assay to identify small molecule antagonists of the vitamin D receptor (VDR) signaling pathway - cell viability counter screen (AID 743225; active means well fitted curve in the direction sought with a large enough effect in the repeat runs; an effect the other way counts as inactive or inconclusive; further: nearly all actives have a fitted effect of over 50% in size). In a few lines: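 VDR-UAS-bla HEK 293T cells were plated and incubated 4 h at 37C, then dosed with compound plus 3 nM (final) 1-alpha,25-dihydroxyvitamin D3 for 16 h. After the 2 h beta-lactamase read, viability in the same wells was read as CellTiter-Glo luminescence after 30 min at room temperature.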

Assay [3] in a line: qHTS assay to identify small molecule agonists of the NFkB signaling pathway (AID 1159509; active means well fitted curve in the direction sought with a large enough effect in the signal ratio in the repeat runs, not every such curve was filed as active; the % refers to the signal ratio; further: series mostly up to about 61 µM). In outline: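 Readout: FRET fluorescence, 405 nm excitation, 460/530 nm emission; beta-lactamase expression disrupts FRET. Cells: ME-180 stably carrying NF-kB-driven bla reporter. Compound exposure 5 hr, 37 C, 5% CO2.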
Assay [4] in a line: qHTS assay to identify small molecule agonists of the endoplasmic reticulum stress response signaling pathway (AID 1159516; active means well fitted activation curve with a large enough effect in the signal ratio in the repeat runs, not every such curve was filed as active; the % refers to the signal ratio). In outline:
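Fluorescence at 460 and 530 nm (405 nm excitation) reports beta-lactamase from an ER stress response element in HeLa cells treated 5 hr at 37 C.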

The nature of assay [5]: qHTS assay to identify small molecule agonists of the endoplasmic reticulum stress response signaling pathway - cell viability counter screen (AID 1159517). Further: nearly all actives have a fitted effect of over 50% in size. Further: potency means the concentration at half of the fitted maximal effect. In a few lines:
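Steps: seed 1,500 ESRE-bla HeLa cells per well; incubate overnight at 37 C, 5% CO2; add compounds in DMSO for 5 hr; run FRET substrate 2 hr RT; add CellTiter-Glo, wait 30 min, read luminescence.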

Assay [6] in a line: qHTS assay to identify small molecule antagonists of the retinoid-related orphan receptor gamma (ROR-gamma) signaling pathway - cell viability counter screen (AID 1159520; active means well fitted curve in the direction sought with a large enough effect in the repeat runs; an effect the other way counts as inactive or inconclusive; further: nearly all actives have a fitted effect of over 50% in size; further: potency means the concentration at half of the fitted maximal effect). In a few lines: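 Tet-on ROR gamma CHO cells were given compounds for 2 hr, then doxycycline hyclate at 1 uM final, and incubated 16 hr at 37 C. Viability was measured as ATP content by CellTiter-Glo luminescence.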

Assay [7] can be described thus: qHTS assay to identify small molecule agonists of the AP-1 signaling pathway - cell viability counter screen (AID 1159525). Further: nearly all actives have a fitted effect of over 55% in size. In outline:
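Same-well cytotoxicity counter screen of the Tox21 10K library in ME-180 cells. The readout is ATP-dependent luminescence after 5 h compound treatment. Data are normalised to DMSO and tetra n-octyl ammonium bromide controls.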

Assay [8] is described as follows: qHTS assay to identify small molecule agonists of the AP-1 signaling pathway (AID 1159526).
A short description of assay [9]: qHTS assay to identify small molecule agonists of the NFkB signaling pathway - cell viability counter screen (AID 1159515). Further: series mostly up to about 61 µM; nearly all actives have a fitted effect of over 55% in size. In a few lines: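 Tox21 library compounds were tested for cytotoxicity against NFkB-bla ME-180 cells during a 5 hr exposure at 37 C. CellTiter-Glo luminescence served as the viability read-out.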
Assay [10] deals with Nuclear receptor ROR-gamma (Homo sapiens) (UniProt P51449). Put plainly: qHTS assay to identify small molecule antagonists of the retinoid-related orphan receptor gamma (ROR-gamma) signaling pathway (AID 1159521; active means well fitted curve in the direction sought with a large enough effect in the repeat runs; an effect the other way counts as inactive or inconclusive; further: nearly all actives have a fitted effect of over 50% in size; further: potency means the concentration at half of the fitted maximal effect). In a few lines:
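Tet-on ROR-gamma CHO cells with ROR response element-luciferase reporter; compounds added 2 hr before 1 uM doxycycline induction, then 16 hr at 37 C. Antagonism scored as decreased ONE-Glo luminescence.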

Records with an inconclusive call do not appear. Active and inactive are the calls of the source. Unless noted, the call rests on the fitted dose curve.

As for `COc1cc(Cl)c(OC)cc1Cl`, the Potency entry in assay [1], in assay [2], in assay [5], in assay [6] and in [7] was “inactive” each time. The compound was called inactive in [3] and in assay [4].
Consider `Sc1ccccc1Cl`, for which the Potency entry in [1], in [2], in assay [6] and in assay [7] was “inactive” in each case. Further, the outcome in assay [3], in assay [4] and in assay [8] was inactive.
Turning to `CCOP(=S)(OCC)SCSCC`, the Potency entry in assay [1], in [9], in [5], in assay [6] and in [7] was “inactive” each time. Besides, the result in [4] and in assay [8] was inactive.
On to `CCOc1ccc(C(C)(C)COCc2cccc(Oc3ccccc3)c2)cc1`, for which the Potency result in assay [1], in assay [2], in [5], in assay [10] and in assay [7] was “inactive” each time. In addition, the compound was classed as inactive in [3] and in assay [8].
Consider `c1cc2ccc3cccc4ccc(c1)c2c34`, for which the compound was called inactive in assay [3] and in [8]. Moreover, in assay [6], the Potency result is “inactive”.
As for `O=[N+]([O-])C(Br)(CO)CO`, the outcome in assay [3] and in assay [4] was inactive. Besides, the Potency in assay [10] is 48.6 µM (active).
Consider `N#CCc1ccccc1`, for which the Potency result in assay [1], in assay [5], in assay [6], in assay [10] and in assay [7] was “inactive” throughout. The compound was called inactive in [3] and in assay [8].
On to `C=CC(=O)OC(C)(C)C`, for which the Potency result in [1], in [2], in assay [10] and in assay [7] was “inactive” throughout. For the same compound, the compound was classed as inactive in assay [3], in assay [4] and in [8].
Regarding `O=S(=O)(O)C(F)(F)C(F)(F)C(F)(F)C(F)(F)F`, the compound was classed as inactive in assay [3] and in [8]. In addition, the Potency entry in assay [6] and in assay [10] was “inactive” each time.
Regarding `COC(=O)C(Br)CBr` (centres undefined), the Potency entry in assay [1], in assay [2], in assay [5] and in assay [7] was “inactive” each time. The compound was called inactive in [3] and in [8].
With `C=CC(=O)NCNC(=O)C=C`, the Potency entry in assay [1], in assay [5], in assay [6] and in assay [7] was “inactive” in each case. Also, the outcome in assay [3] and in assay [8] was inactive.
On to `O=S1(=O)OC(c2cc(Br)c(O)c(Br)c2)(c2cc(Br)c(O)c(Br)c2)c2ccccc21`, for which the Potency result in assay [2] is “inactive”. Besides, the compound was classed as inactive in assay [3] and in assay [8]. Also, the results for the Potency in [6] and in assay [10] were 7.91 µM (active) and 5.6 µM (active), respectively.
For `C=CCC1([C@H](C)CCC)C(=O)NC(=O)NC1=O`, the Potency entry in assay [1], in assay [2], in assay [5] and in assay [7] was “inactive” throughout. Moreover, the result in assay [3] and in assay [8] was inactive.
For the compound `NS(=O)(=O)C(F)(F)C(F)(F)C(F)(F)C(F)(F)C(F)(F)C(F)(F)C(F)(F)C(F)(F)F`, in assay [1], the Potency is 49 µM (active). Further, the call in assay [3] and in assay [8] was inactive. The Potency result in [6] and in assay [7] was “inactive” each time.
As to `CC(C)(C)C(O)C(Oc1ccc(Cl)cc1)n1cncn1` (centres undefined), the Potency result in assay [2], in assay [6] and in assay [7] was “inactive” in each case. Moreover, the call in assay [3] was inactive.
Regarding `CC1Sc2c(C(=O)O)c(=O)c3cc(F)c(N4CCNCC4)cc3n21` (centres undefined), the Potency entry in assay [1], in [5], in assay [6] and in assay [7] was “inactive” each time. The outcome in assay [3] and in [8] was inactive.
Consider `Brc1ccccc1`, for which the Potency entry in assay [1] and in assay [6] was “inactive” throughout. The result in assay [3], in assay [4] and in assay [8] was inactive.
For `CNC(C)Cc1ccccc1OC` (centres undefined), the Potency result in assay [1], in [2], in assay [5] and in assay [6] was “inactive” in each case. In addition, the compound was called inactive in [3] and in [8].
As to `O=[N+]([O-])c1ccccc1CCl`, the Potency entry in assay [1], in [2], in [5], in assay [10] and in assay [7] was “inactive” throughout. Further, in assay [3], the compound was classed as inactive.
On to `CCn1cc[n+](C)c1`, for which the Potency entry in [1], in [2], in assay [9], in assay [5] and in assay [7] was “inactive” each time. For the same compound, the compound was called inactive in [4] and in assay [8].
As for `Clc1cc(C(Cl)(Cl)Cl)cnc1Cl`, the Potency entry in assay [1], in assay [6] and in assay [10] was “inactive” each time. In addition, the outcome in assay [3] and in assay [8] was inactive. Further, the Potency in assay [5] is 11 µM (active).
For `O=[N+]([O-])c1cc(C(F)(F)F)cc([N+](=O)[O-])c1Cl`, the Potency entry in assay [1], in assay [5], in assay [6], in [10] and in assay [7] was “inactive” in each case. Besides, the compound was classed as inactive in assay [3] and in assay [8].
Consider `CN1C(=O)NC(=O)C(C)(C2=CCCCC2)C1=O` (centres undefined), for which the Potency entry in assay [1], in [2], in assay [5], in assay [6] and in assay [10] was “inactive” throughout. Further, the result in assay [3] and in assay [8] was inactive.
